Reference: PubChem BioAssay (Tox21)
A number with no mark means an inactive call. Records with an inconclusive call do not appear. A call without a number means that no potency is given here. The source made the active and inactive calls. Unless noted, the call rests on the fitted dose curve; in most records, active means well fitted curve in the direction sought with a large enough effect in the repeat runs; inconclusive means weak or mixed curves; inactive means no such curve, though single readings can be large; an effect the other way counts as inactive or inconclusive.

What was measured:
[1] = qHTS assay to identify small molecule agonists of H2AX (AID 1224845; active means well fitted activation curve with a large enough effect in the signal ratio in the repeat runs, not every such curve was filed as active; the % refers to the signal ratio)
Method in brief: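 Phospho-H2AX Ser139 measured by HTRF (ex 320 nm; em 665 and 620 nm) after 24 hr antibody incubation. Compounds, 15 concentrations, 0.76% DMSO, were applied to CHO-K1 cells for 3hr at 37C before lysis.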

[2] = qHTS assay to identify small molecule agonists of H2AX - cell viability counter screen (AID 1224847; calls by dose curve; further: top concentration of the series differs between compounds; nearly all actives have a fitted effect of over 30% in size)
Method in brief: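 We seed wild-type CHO-K1 cells overnight, treat them for 3 hr at 37C with compounds in 15-concentration series, and quantify remaining viability by CellTiter-Glo luminescence.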

[3] = qHTS RealTime-Glo MT Cell Viability Assay in HepG2 cells - 24 hour (AID 1224867); further: nearly all actives have a fitted effect of over 50% in size
Method in brief: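 Tox21 10K library screened in qHTS format on HepG2 cells carrying RealTime-Glo reagents. Compounds were added after a 5 h preincubation, and the luminescent signal from continuous culture was measured repeatedly during 40 h treatment.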

[4] = qHTS RealTime-Glo MT Cell Viability Assay in HEK293 cells - 32 hour (AID 1224868); further: top concentration of the series differs between compounds; nearly all actives have a fitted effect of over 50% in size
Method in brief: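 Luminescence generated by NanoLuc from substrate produced by living HEK293 cells served as the viability signal. Each value reflects the reading at its stated time point during continuous 40 h compound exposure at 37 C.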

[5] = A CellTox Green Cytotoxicity Assay to monitor cytotoxicity in HEK293 cells - 0 hour (AID 1224869); further: nearly all actives have a fitted effect of over 50% in size
Method in brief: (§1)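 Fluorescence from a DNA-binding dye excluded by viable cells was measured repeatedly in the same HEK293 wells (600 cells/well) during continuous compound exposure at 37 C. Each assay gives one read point: 0, 8, 16, 24, 32 or 40 h.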

[6] = qHTS RealTime-Glo MT Cell Viability Assay in HepG2 cells - 40 hour (AID 1224870); further: nearly all actives have a fitted effect of over 50% in size
Method in brief: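 Real-time viability: cells seeded at 600 per well together with NanoLuc and cell-permeant prosubstrate, compounds added after 5 h incubation. Luminescence tracked at 0, 8, 16, 24, 32 and 40 h of exposure.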

[7] = A CellTox Green Cytotoxicity Assay to monitor cytotoxicity in HEK293 cells - 40 hour (AID 1224871); further: nearly all actives have a fitted effect of over 45% in size; further: potency means the concentration at half of the fitted maximal effect
Method in brief: as §1

[8] = qHTS assay to identify small molecule antagonists of the estrogen related receptor (ERR) signaling pathway from Tox21 library (AID 1224848); further: nearly all actives have a fitted effect of over 50% in size
Method in brief: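 ERR cell line, 2,000 cells/well. 6 h settle, then compound (DMSO) added; 18 h at 37 C; ONE-Glo luminescence after 30 min RT.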

[9] = qHTS assay to identify small molecule agonists of the estrogen related receptor (ERR) signaling pathway from Tox21 library (AID 1224849; calls by dose curve; further: nearly all actives have a fitted effect of over 15% in size)
Method in brief: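 Luminescent agonist read-out (One-Glo, 30-minute room-temperature incubation) following 18-hour compound treatment at 37 C of the ERR cell line, which had been plated 6 hours before dosing.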

[10] = qHTS assay to identify small molecule agonists of the hypoxia (HIF-1) signaling pathway (AID 1224846; active means well fitted activation curve with a large enough effect in the signal ratio in the repeat runs, not every such curve was filed as active; the % refers to the signal ratio)
Method in brief: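 Compounds added to ME-180 cells carrying hypoxia-response-element beta-lactamase reporter (0.5% dialyzed FBS, 5 h preplating), 17 h at 37C; agonist activity detected by CCF4-AM B/G FRET read-out.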

Compound | Potency [1] | outcome [2] | outcome [3] | Potency [4] | outcome [5] | Potency [6] | Potency [7] | Potency [8] | outcome [9] | outcome [10]
C=C(C)C(=O)OCC1CCCO1 (configuration not stated) | inactive | inactive | inactive | inactive | inactive | inactive | inactive |  |  | 
CC1=CCC(O)(C(C)C)CC1 (configuration not stated) | inactive | inactive | inactive | inactive | inactive | inactive | inactive |  |  | 
CO/N=C(\C(=O)N[C@@H]1C(=O)N2C(C(=O)O)=C(CSc3nc(=O)c(O)nn3C)CS[C@H]12)c1csc(N)n1 | inactive | inactive | inactive | inactive | inactive | inactive | inactive | inactive | inactive | 
C=C(C)C(=O)OCC(O)CO (configuration not stated) | inactive | inactive | inactive | inactive | inactive | inactive | inactive | inactive | inactive | 
O=C(CO)[C@@H](O)[C@H](O)[C@@H](O)CO | inactive | inactive | inactive | inactive | inactive | inactive | inactive | inactive | inactive | 
C[C@@H]1CCC[C@H](C)N1 | inactive | inactive | inactive | inactive |  | inactive | inactive | inactive | inactive | 
CN1[C@@H]2CC[C@H]1CC(OC(=O)C(O)c1ccccc1)C2 (some centres not stated) | inactive | inactive | inactive | inactive |  | inactive | inactive | inactive | inactive | 
CC(N)C12CC3CC(CC(C3)C1)C2 (configuration not stated) | inactive | inactive | inactive | inactive | inactive | inactive | inactive |  |  | 
CC(C)COC(=O)c1ccc(N)cc1 | inactive | inactive | inactive | inactive | inactive | inactive | inactive | inactive |  | 
c1ccc(CCc2ccccc2)cc1 | inactive | inactive | inactive | inactive | inactive | inactive | 38.9 µM (active) | inactive | inactive | 
CN(C)C(=O)Oc1ccc[n+](C)c1 | inactive | inactive | inactive | inactive | inactive | inactive | inactive | inactive | inactive | 
O=C(O)CCCC[P+](c1ccccc1)(c1ccccc1)c1ccccc1 | inactive | inactive | inactive | inactive | inactive | inactive | inactive |  |  | 
C=CCCC(=O)O | inactive | inactive | inactive | inactive | inactive | inactive | inactive | inactive | inactive | 
CC(C)C1CCC(O)CC1 (configuration not stated) | inactive | inactive | inactive | inactive | inactive | inactive | inactive |  |  | 
CC1=C(C/C=C(\C)CCC[C@H](C)CCC[C@H](C)CCCC(C)C)C(=O)c2ccccc2C1=O | inactive | inactive | inactive |  | inactive | inactive | inactive | inactive | inactive | 
COc1cccc(OC)c1C(=O)N[C@@H]1C(=O)N2[C@@H]1SC(C)(C)[C@@H]2C(=O)O | inactive | inactive | inactive | inactive | inactive | inactive | inactive |  |  | 
C[N+]1(C)CCCC(OC(=O)C(O)(c2ccccc2)c2ccccc2)C1 (configuration not stated) | inactive | inactive | inactive | inactive | inactive | inactive | inactive | inactive | inactive | 
NC(=O)N1c2ccccc2CC(=O)c2ccccc21 | inactive |  | inactive | inactive |  | inactive | inactive |  |  | inactive
NS(=O)(=O)Cc1noc2ccccc12 | inactive | inactive | inactive | inactive | inactive | inactive | inactive | inactive | inactive | 
C[N+]12CCC(CC1)C(OC(=O)C(O)(c1ccccc1)c1ccccc1)C2 (configuration not stated) | inactive | inactive | inactive | inactive | inactive | inactive | inactive | inactive | inactive | 
CO[C@@]1(NC(=O)C(C(=O)O)c2ccc(O)cc2)C(=O)N2C(C(=O)O)=C(CSc3nnnn3C)CO[C@@H]21 (some centres not stated) | inactive | inactive | inactive | inactive |  | inactive | inactive | inactive | inactive | 
Cc1c(N)c(=O)n(-c2ccccc2)n1C | inactive | inactive | inactive | inactive | inactive | inactive | inactive |  |  | 
CC[N+](C)(CC)CCOC(=O)C1c2ccccc2Oc2ccccc21 | inactive | inactive | inactive | inactive | inactive | inactive | inactive |  |  | 
CCCCCCC#CC(=O)OC | inactive | inactive | inactive | inactive | inactive | inactive | inactive | inactive | inactive | 
